Data on eleven compounds can be found in PubChem BioAssay (NCATS).

The nature of experiment [1]: High-throughput drug toxicity screening in the BPDCN cell line Gen2.2 (AID 1224824; call rule not given here;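 also: cells exposed to compounds for 48 h before reading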). The settings on record: Gen2.2 BPDCN cells; at 45.8 µM (top of the series) unless noted. The essentials: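 Gen2.2 cells, 500 per well in phenol red-free RPMI with 10% FBS, exposed to compounds 48 h at 37 C, 5% CO2; viability by CellTiter-Glo luminescence. Percent activity scaled to DMSO (100%) and 9.2 uM bortezomib final (0%).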

The nature of experiment [2]: High-throughput drug toxicity screening in the BPDCN cell line Cal-1 (AID 1224825; call rule not given here). The conditions noted are these: Cal-1 BPDCN cell viability, qHTS; at 45.8 µM (top of the series) unless noted. The method in brief:
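500 Cal-1 cells/well, RPMI + glutamine + 10% FBS (phenol red-free); cpd added by pin tool; 48 h, 37C, 5% CO2; CTG 15 min RT, lumi read. Normalised: DMSO 100%, bortezomib 9.2 uM 0%.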
Background: In qHTS, concentration-response curves come from the screen itself.

The nature of experiment [3]: qHTS assay for measurement of the activity of small molecule inhibitors on Zika virus induced Caspase-3 activity in human iPSC derived neural progenitor cells (hNPCs) (AID 1224857). Also: nearly all actives have a fitted effect of over 65% in size. Also: potency is read from the fitted curve at half-maximal effect. The method in brief:
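After overnight (16–20 h) culture at 350 cells/well, hNPCs get compound, then ZIKV 2 FFU/cell one hour later. Six hours on, Caspase-Glo 3/7 is added and luminescence measured.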

Experiment [4] in a line: qHTS assay for measurement of the activity of small molecule inhibitors on Zika virus induced Caspase-3 activity in human astrocytoma cells (AID 1224859).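 Also: plate controls were ZIKV-infected untreated cells for no effect and uninfected cells for full effect.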 The method in brief: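 Inhibition of Zika-induced caspase-3/7 activity: SNB-19 cells, 1 h compound pretreatment, ZIKV 2 FFU/cell for 6 h at 37 C, Caspase-Glo luminescence read-out.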
Experiment [5] in a line: qHTS Screen of the MIPE 4.0 Collection Against Ewings Sarcoma (RDES) (AID 1259252). Also: nearly all actives have a fitted effect of over 35% in size. Also: potency is read from the fitted curve at half-maximal effect. The essentials:
(§1)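 CellTiter-Glo luminescence after 48 h compound exposure (titration) gave viability; percent activity used DMSO-treated cells as no inhibition and medium-only wells as full inhibition. Cells grown in RPMI/5% FBS, dosed 4 h post-seeding.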

A short description of experiment [6]: qHTS Screen of the MIPE 4.0 Collection Against Ewings Sarcoma (TC71) (AID 1259253). Also: nearly all actives have a fitted effect of over 40% in size. Also: potency is read from the fitted curve at half-maximal effect. The essentials: as §1
Experiment [7] in a line: qHTS Screen of the MIPE 4.0 Collection Against Ewings Sarcoma (EW8) (AID 1259255). Also: nearly all actives have a fitted effect of over 35% in size. Also: potency is read from the fitted curve at half-maximal effect.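 As to viability: 100% = DMSO-treated cells and 0% = medium-only wells without cells.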 The method in brief: as §1
The nature of experiment [8]: qHTS Screen of the MIPE 4.0 Collection Against Ewings Sarcoma (TC32) (AID 1259256). Also: nearly all actives have a fitted effect of over 45% in size. Also: potency is read from the fitted curve at half-maximal effect. The essentials:
as §1

Experiment [9] can be described thus: P-glycoprotein substrates identified in KB-8-5-11 adenocarcinoma cell line, qHTS therapeutic library screen (AID 1346987). Also: nearly all actives have a fitted effect of over 65% in size. Also: potency is read from the fitted curve at half-maximal effect. The essentials:
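Steps: plate 500 KB-8-5-11 cells/well in DMEM + 10% FCS (colchicine removed); pin compounds in dose-response; incubate 72 h, 37 degree C, 5% CO2; add CellTiter-Glo, 5 min; read luminescence.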

The nature of experiment [10]: qHTS assay to identify small molecule inhibitors of chordoma cells - UCH-1 (AID 1259355). Also: % is scaled to controls: 0 for no effect and ±100 for the full control effect; nearly all actives have a fitted effect of over 55% in size. The method in brief:
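Seed 800 cells per well; incubate overnight at 37 C, 5% CO2. Add test compounds (15 concentrations), then the auranofin–topoisomerase-agent combination. Incubate 48hr, add CellTiter-Glo, wait 30min, read luminescence.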

Experiment [11] can be described thus: qHTS assay to identify small molecule inhibitors of chordoma cells - UCH-2 (AID 1259356). Also: % is scaled to controls: 0 for no effect and ±100 for the full control effect.
The nature of experiment [12]: P-glycoprotein substrates identified in KB-3-1 adenocarcinoma cell line, qHTS therapeutic library screen (AID 1346986). Also: nearly all actives have a fitted effect of over 60% in size. The settings on record: KB-3-1 parental cells viability, CellTiter-Glo, 72 h; at 44.5 µM (top of the series). The method in brief: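 Cells seeded 500/well in DMEM/10% FCS; compounds pinned in dose-response; 72 h incubation; CellTiter-Glo added, 5 min, luminescence. KB-8-5-11 run ±tariquidar to test reversal of P-gp resistance.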

The nature of experiment [13]: Identifying Small Molecule Inhibitors of Pancreatic Cancer Stem Cells (SN12C, Adherent) (AID 1259358).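 Also: potency is read from the fitted curve at half-maximal effect; cell survival measured after 48 h of compound exposure.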 The method in brief:
(§2)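 Cytotoxicity read by CellTiter-Glo luminescence after 48 h compound exposure at 37C; percent activity scaled between DMSO-treated cells and cell-free wells. Spheroid formats used cells pre-formed 14 days in stem cell media on hydrogel.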

Experiment [14] in a line: Identifying Small Molecule Inhibitors of Pancreatic Cancer Stem Cells (SN12C, Spheroid) (AID 1259360). Also: potency is read from the fitted curve at half-maximal effect. The settings on record: Potency: SN12C spheroid viability. The method in brief: as §2
Experiment [15] can be described thus: Identifying Small Molecule Inhibitors of Pancreatic Cancer Stem Cells (Panc1, Adherent) (AID 1259362). Also: potency is read from the fitted curve at half-maximal effect. The conditions noted are these: viability. The method in brief:
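After a 4 h attachment period, compounds were pinned into wells and cultures held 48 h under standard incubator conditions. Viability was then measured as CellTiter-Glo luminescence following 10 min at room temperature.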

Each structure is given as a SMILES string. Where “and” joins values, the source holds several entries; their conditions need not be identical. Equal entries are not always repeated. Results filed as inconclusive are left out. Where a structure was tested more than once in an assay, its records may differ in their call. Calls of active or inactive are those of the source. Unless noted, calls follow the shape of the dose curve; as a rule, active = well fitted curve in the direction sought with a large enough effect; inconclusive = small, poorly fitted or top-dose-only effect, or another doubt; inactive = no such curve, though single readings can be large; an effect the other way counts as inactive or inconclusive.

Turning to `CCCOc1ccc(C(=O)OCCN(CC)CC)cc1N`, the cell viability, % of control (lower = more cytotoxic) in [1] came out at 177%. Further, the viability (% of control) in experiment [2] turned out to be 105%. Further, the Potency entry in experiment [3], in experiment [4], in experiment [5], in [6], in experiment [7] and in experiment [8] was “inactive” throughout. Also, in [9], the Potency result was “inactive”.

Take `CC(=O)CC(c1ccccc1)c1c(O)c2ccccc2oc1=O` (centres undefined): in experiment [1], the cell viability, % of control (lower = more cytotoxic) stood at 66.7%. In addition, in experiment [2], the viability (% of control) was 60.3%. Moreover, in experiment [3], the Potency entry is “inactive and 23.5 µM (active)”. Further, the Potency entry in experiment [4], in experiment [5], in experiment [7], in [8], in experiment [10] and in experiment [9] was “inactive” each time.

On to `COc1ccc(-c2ccc3cc(C(=O)O)ccc3c2)cc1C12CC3CC(CC(C3)C1)C2`, for which the cell viability, % of control (lower = more cytotoxic) in experiment [1] is 521%. Further, the viability (% of control) in experiment [2] was 112%. The Potency result in [3], in [4], in experiment [7], in experiment [10] and in experiment [11] was “inactive” throughout. Also, the Potency in [5] is 2.09 µM (active); in experiment [6], 2.96 µM (active); in experiment [9] it was 13 µM (active) and inactive. In addition, the result in experiment [12] was inactive.

For the compound `O=C(O)CSCC(=O)NC1CCSC1=O` (centres undefined), the cell viability, % of control (lower = more cytotoxic) in [1] was 118%. Besides, the viability (% of control) in experiment [2] was determined as 112%. In addition, the Potency entry in experiment [3], in experiment [4], in experiment [5], in [7], in experiment [8] and in experiment [9] was “inactive” throughout. The outcome in experiment [12] was inactive.

Take `NC1(c2ccc(-c3nc4ccn5c(=O)[nH]nc5c4cc3-c3ccccc3)cc2)CCC1`: the cell viability, % of control (lower = more cytotoxic) in experiment [1] worked out at 7.66%. In addition, the viability (% of control) in [2] was determined as 4.61%. For the same compound, the Potency result in experiment [3] and in experiment [4] was “inactive” each time. Also, the Potency in [5] is 23.5 µM (active); in experiment [7], 4.69 µM (active); in [8] it was 13.2 µM (active); in experiment [13] it was 26.4 µM (active); in experiment [14], 23.5 µM (active); in experiment [15], 20.9 µM (active). Further, the Potency in [9] was 11.6 µM (active).

For `COc1c(N2CCNC(C)C2)c(F)cc2c(=O)c(C(=O)O)cn(C3CC3)c12` (centres undefined), the cell viability, % of control (lower = more cytotoxic) in experiment [1] is 111%. Further, in experiment [2], the viability (% of control) amounted to 78%. Besides, the Potency entry in experiment [3], in experiment [4], in [5], in [7], in experiment [8] and in experiment [10] was “inactive” each time. For the same compound, the Potency result in [11] and in [9] was “inactive” each time. In addition, the outcome in experiment [12] was inactive.

For the compound `COC(=O)Nc1nc2ccc(S(=O)c3ccccc3)cc2[nH]1` (centres undefined), the cell viability, % of control (lower = more cytotoxic) in [1] came to 86.3%. The viability (% of control) in experiment [2] was 22.2%. In addition, the Potency result in experiment [3] and in experiment [4] was “inactive” each time. Also, the Potency in experiment [5] is 11.8 µM (active); in experiment [6] it was 18.7 µM (active); in experiment [7], 13.2 µM (active); in experiment [8] it was 11.8 µM (active); in experiment [9], 10.5 µM (active).

`Cn1nnc2c(C(N)=O)ncn2c1=O`: the cell viability, % of control (lower = more cytotoxic) in experiment [1] was 79.7%. Moreover, the viability (% of control) in [2] was 80.1%. Further, the Potency entry in experiment [3], in experiment [4], in experiment [5], in experiment [6], in experiment [7] and in experiment [8] was “inactive” in each case. In addition, in experiment [9], the Potency result is “inactive”.

For the compound `CCCc1nc(C)c2c(=O)[nH]c(-c3cc(S(=O)(=O)N4CCN(CC)CC4)ccc3OCC)nn12`, in experiment [1], the cell viability, % of control (lower = more cytotoxic) is 5.18%. In addition, the viability (% of control) in [2] was 4.45%. For the same compound, the Potency entry in experiment [3], in experiment [4], in experiment [10] and in [11] was “inactive” each time. For the same compound, the Potency was 8.33 µM (active) in [6], 3.72 µM (active) in [7] and 9.35 µM (active) in [8].

For `NC(N)=NC(N)=NCCc1ccccc1`, in [1], the cell viability, % of control (lower = more cytotoxic) worked out at 88%. Besides, the viability (% of control) in [2] was 75.1%. Further, the Potency result in [3], in [4], in experiment [10], in experiment [11] and in [9] was “inactive” each time. Also, the Potency in experiment [6] was 18.7 µM (active); in experiment [7], 16.6 µM (active).

With `Cc1nnc(C(=O)NC(C)(C)c2nc(C(=O)NCc3ccc(F)cc3)c(O)c(=O)n2C)o1`, the cell viability, % of control (lower = more cytotoxic) in experiment [1] came out at 126%. For the same compound, the viability (% of control) in [2] was found to be 134%. Moreover, the Potency result in [3], in [4], in experiment [5], in experiment [7], in [8] and in experiment [9] was “inactive” in each case.
